In PubChem BioAssay (NCATS):
“And” between values parts separate entries of the source, which are not always exact repeats. Equal entries are not always repeated. Records with an inconclusive call do not appear. Values without a mark were called inactive. The source made the active and inactive calls. The call rests on the fitted dose curve; in most records, active means well fitted inhibition curve with a large enough effect; inconclusive means small, poorly fitted or top-dose-only effect; inactive means no such curve, though single readings can be large or run the other way.

Target: Cytochrome P450 3A4 (Homo sapiens) (UniProt P08684)
Experiment: qHTS Assay for Inhibitors and Substrates of Cytochrome P450 3A4 (AID 884); further: nearly all actives have a fitted effect of over 50% in size
Conditions: recombinant CYP3A4, Luciferin-PPXE luminescence; series mostly up to 57.1 µM; activity change, negative = inhibition: at the top concentration
Protocol: NIH Molecular Libraries Screening Centers Network [MLSCN]
NIH Chemical Genomics Center [NCGC]
The P450 gene superfamily is involved in the metabolism and clearance of xenobiotics. This assay used human CYP3A4 to measure the dealkylation of luciferin-6' phenylpiperazinylyl (Luciferin-PPXE; […]) to luciferin. The luciferin is then measured by luminescence after the addition of a luciferase detection reagent. Luciferin-PPXE concentration in the assay was equal to its KM for CYP3A4. Inhibitors and some substrates limit the production of luciferin, and decrease measured luminescence.
NCGC Assay Protocol Summary:
Two uL of enzyme and substrate mix (final concentrations: 20nM CYP3A4, 25uM Luciferin-PPXE, 200mM KPO4) were dispensed into a white, solid bottom 1536-well microtiter plate. 23nL of compound was transferred by a pin tool. The plate was incubated at RT for 10 min. Two uL of an NADPH regeneration solution (Promega supplied reagent) was dispensed and the reaction was allowed to continue for 60 min at RT. Then the reaction was stopped by reconstituted luciferin detection buffer. After another 20 min of incubation the plate was read on the ViewLux (Perkin Elmer) at 60 sec exposure and 2x2 binning. This protocol was carried out with Promega-Glo reagents and further information can be found at http://www.promega.com/tbs/tb325/tb325.pdf. Data were normalized to the to AC100 inhibition (57 uM ketoconazole).
Keywords: P450, CYP3A4, Luciferase, MLSMR, MLSCN, NIH Roadmap, qHTS, NCGC
On the % scale 0 is the no-effect control and ±100 the full control effect; potency means the concentration at half of the fitted maximal effect.

Cytochrome P450 3A4 (Homo sapiens), sequence (P08684 whole entry, looked up): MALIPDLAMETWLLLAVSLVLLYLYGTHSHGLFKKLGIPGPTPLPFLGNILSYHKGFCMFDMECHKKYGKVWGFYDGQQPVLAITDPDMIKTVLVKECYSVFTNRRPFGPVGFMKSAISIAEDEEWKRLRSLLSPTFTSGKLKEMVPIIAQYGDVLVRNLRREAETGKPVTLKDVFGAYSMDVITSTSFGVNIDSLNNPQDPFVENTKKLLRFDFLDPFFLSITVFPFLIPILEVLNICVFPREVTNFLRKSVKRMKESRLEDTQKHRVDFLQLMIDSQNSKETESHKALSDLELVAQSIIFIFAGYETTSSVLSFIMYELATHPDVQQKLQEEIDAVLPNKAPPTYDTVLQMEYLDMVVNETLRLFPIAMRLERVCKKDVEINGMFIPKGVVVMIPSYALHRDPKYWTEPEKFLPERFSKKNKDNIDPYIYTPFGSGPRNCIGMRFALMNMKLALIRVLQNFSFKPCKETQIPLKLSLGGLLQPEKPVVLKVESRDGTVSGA

SMILES | activity change, negative = inhibition [%] | Potency
CCOC(=O)C1C(C=C(C)C)C1(C)C (stereo not given) | -14.8 | –
CC(C)NC(=O)N1CCC2(CC1)CCN(C(=O)Oc1ccccc1)CC2 | 121 | –
COc1c2c(cc3c1OCO3)CC[N+](C)=C2 | -17.2 | –
CNc1ccc(C(=O)CC(O)CCC(C)C2OC(=O)CC(O)CC(=O)CC(O)CC(O)CC(O)CC(O)CC3(O)CC(O)C(C(=O)OC)C(CC(O[C@@H]4OC(C)C(O)C(N)C4O)/C=C/C=C/C=C/C=C/C=C/C=C/C=C/C2C)O3)cc1 (stereo not given in full) | -14.2 | –
O=C(Nc1cccc(F)c1)N1CC2(CCN(C(=O)Oc3ccccc3)CC2)C1 | 114 | –
O=C(O)CCC1NCC2CC1CN1CCCCC21 (stereo not given) | -7.17 | –
CC1(C)C(=O)C=C[C@@]2(C)C1CC(O)[C@]1(C)C2CC[C@@]2(C)C(c3ccoc3)OC(=O)C3O[C@]312 (stereo not given in full) | – | 3.98 µM (active)
CC(=O)OC1CCC23C(=O)OC45CCC(C6=CC(=O)OC6)C4(C)CCC2C5CCC3(O)C1 (stereo not given) | -10.5 | –
O=C(NC(=O)c1ccccc1Cl)Nc1ccc(OC(F)(F)F)cc1 | -16.9 | –
CC(C)(C)OO | – | inactive
C[C@@]12CCC3C(CC[C@@H]4CC(O)CC[C@@]34C)C1CCC2O (stereo not given in full) | 7.86 | –
ClC(Cl)=C(Cl)Cl | – | inactive
CN1Cc2c(ccc3c2OCO3)[C@@H]2[C@@H](O)Cc3cc4c(cc3[C@@H]21)OCO4 | – | 5.01 µM (active)
CC([C@H](O)c1ccccc1)N(C)C (stereo not given in full) | -24.2 | –
C=C1C([C@@]2(C)C(OC(C)=O)CC(=O)O[C@@](C)(COC(C)=O)C2CC(=O)OC)C(OC=O)C(OC(=O)C(OC(C)=O)C(C)CC)[C@]2(C)C(c3ccoc3)CC(=O)C12O (stereo not given in full) | – | 12.6 µM (active)
COc1cc2c(cc1OC)C(C)NCC2 (stereo not given) | – | inactive
C[C@H]1CCCC(=O)CCC/C=C/c2cc(O)cc(O)c2C(=O)O1 | – | 316 nM (active) and 398 nM (active)
Brc1ccccc1 | -8.98 | –
Cc1c(O)c(O)cc2c1CC=C1[C@]3(C)CC[C@]4(C)CC[C@@](C)(C(=O)O)CC4[C@]3(C)CC[C@]12C (stereo not given in full) | -4.79 | –
CCC(C)C(=O)c1c(O)c(C)c2oc3c(C)c(O)c(C(=O)C(C)CC)c(O)c3c2c1O (stereo not given) | -2.3 | –

SMILES | activity change, negative = inhibition [%] | Potency
ClC1=C(Cl)C2(Cl)C3C(Cl)C=CC3C1(Cl)C2(Cl)Cl (stereo not given) | – | 10 µM (active)
Cc1cc(OC(=O)N2CCCCC2)c(C(C)C)cc1[N+](C)(C)C | 5.9 | –
CCC[CH2][Sn]([Cl])([Cl])[Cl] | -1.35 | –
c1cncc([C@H]2CCCCN2)c1 | -15.4 | –
COc1ccc(/C=C/c2cc(O)cc(O)c2)cc1 | -7.47 | –
CNC(C)[C@@H](O)c1ccccc1 (stereo not given in full) | -11.6 | –
C[C@]12CCC(=O)C=C1CCc1ccc(O)cc12 | – | 25.1 µM (active)
COc1cc2c(cc1OC)[C@@H]1C(=O)c3ccc(O)c(CC=C(C)C)c3OC1CO2 (stereo not given in full) | -19.1 | –
CN=C=S | -3.04 | –
CCc1cccc(CC)c1N(COC)C(=O)CCl | -4.95 | –
COC1CC(OC2CC[C@@]3(C=O)C4CC[C@]5(C)C(C6=CC(=O)OC6)CC[C@@]5(O)C4CC[C@]3(O)C2)OC(C)C1O (stereo not given in full) | -15.9 | –
CCSC(=O)Cl | -2.36 | –
C[C@@]12CC(c3ccoc3)OC(=O)C1CC[C@@]1(C)C2C2C=C[C@@]1(O)C(=O)O2 (stereo not given in full) | -21.2 | –
C[C@H]1C(=O)O[C@H]2CCN3CC=C(COC(=O)[C@](C)(O)[C@@]1(C)O)C23 (stereo not given in full) | -10.4 | –
CC(=O)O.CC(=O)O.[Cd] | -21.4 | –
O=c1cccc2n1CC1CC2CN2CCCCC12 (stereo not given) | -11.2 | –
O=C(Oc1ccccc1)N1CCC2(CCN(Cc3ccccc3)CC2)CC1 | 33.8 | –
CCCOC(=O)c1ccccc1C(=O)OCCC | 18.5 | –
COc1cc(C2c3cc4c(c(O)c3CC3COC(=O)C32)OCO4)cc(OC)c1OC (stereo not given) | – | 1 µM (active)
CC1C(=O)OC2C(O)C34C5OC(=O)[C@@]3(OC3OC(=O)[C@H](O)[C@]34C(C(C)(C)C)C5O)[C@]12O (stereo not given in full) | -7.56 | –
